# Measured values: ChEMBL document CHEMBL4513216, “Probing the Open Global Health Chemical Diversity Library for Multistage-Active Starting Points for Next-Generation Antimalarials” (ACS Infect Dis, 2020)
# Screen size: about 69,000 compounds; about 8,600 (12%) showed an effect of 50% or more. The entries come from a sample that favours strong results as a whole.
# Test system: Plasmodium berghei
# Assay: Screen against P. berghei liver stage (PbLuc), transformed with Luciferase, at 10uM
# Type: functional, HepG2
# Conditions: tested at 10 uM
row,Compound,INHIBITION [%]
1,CCN(CC1CCOC1)C(=O)c1cn2ccc(C)cc2n1 (stereo not given),30.5
2,CNC(=O)[C@H]1C[C@@H]2CCN(Cc3nccs3)C[C@H]2O1,26.4
3,CCC(NC(=O)C1CCN(S(C)(=O)=O)CC1)c1ccc(OC)c(OC)c1 (stereo not given),-6.53
4,CC(C)n1cc(CN2CCCN(C(=O)CC3CCCO3)CC2)cn1 (stereo not given),-4.94
5,COC(=O)CCN1CCC(C(=O)c2cc(F)ccc2F)CC1,46.9
6,Cc1cccc(S(=O)(=O)N2CSCC2C(=O)NCC2CC2)c1 (stereo not given),-14.3
7,CNC(=O)c1cc2c(nc1NCC(C)C)CCN(S(=O)(=O)N(C)C)CC2,-23.4
8,CN(Cc1csc(-c2cccs2)n1)Cc1ncccc1C(=O)O,5.91
9,Cc1ccc(S(=O)(=O)NCCNC(=O)c2cncnc2C)cc1,78.1
10,CC(C)(C)c1n[nH]cc1CNC1CCC(O)CC1 (stereo not given),5.87
11,Cc1nnc2n1CC(CNc1cnc3ccccc3n1)CC2 (stereo not given),60.1
12,Cc1cc(-n2nnc(C(=O)O)c2-c2ccncc2)ccc1F,49.9
13,Cc1nc(-c2ccccc2)sc1CSCCS(C)(=O)=O,20.1
14,Cn1ccnc1C1(O)CCCN(Cc2ccncc2)CC1 (stereo not given),7.36
15,CC(C)Nc1nc(N2CCCC2)nc2c1CCN(S(C)(=O)=O)CC2,35.2
16,CN(C)c1cc(C2CCCN(S(=O)(=O)c3cn[nH]c3)C2)ccn1 (stereo not given),85.7
17,O=C(COCc1ccccc1Cl)N1CCCC(n2ccnc2)C1 (stereo not given),17.5
18,CCOc1ccc(CNC(=O)N(C)CC(C)(C)O)cc1C,62.8
19,CCNC(=O)CN1CCCC(c2ccc(C(=O)O)cc2)C1 (stereo not given),45
20,O=C(CN1CCc2ccccc2C1)NCc1cc2n(n1)CCCNC2,-16.8
21,O=C1CO[C@H]2CN(Cc3cccc4[nH]ccc34)C[C@@H]2N1C1CCOCC1,26.8
22,CS(=O)(=O)NC1CCCN(C(=O)Nc2ccccc2Cn2cccn2)C1 (stereo not given),20.9

row,Compound,INHIBITION [%]
1,c1cncc(-c2ncnc3c2CCN(Cc2cccs2)CC3)c1,-49.8
2,Cc1nc(-c2ccco2)ccc1C(=O)N1CCn2c(C)nnc2C1,-17.6
3,Clc1cccc2c1CCN(Cc1nc(CC3CC3)no1)C2,50.5
4,CCn1cc(-c2nn3c(C(F)(F)F)nnc3s2)c(C)n1,4.12
5,Cc1nc(CN(C)C2CCCN(c3cccnn3)C2)oc1C (stereo not given),-21.8
6,CCC(CCNC(=O)c1cc(C2CC2)nc2c1cnn2C)n1cccn1 (stereo not given),9.55
7,CNc1cc2c(nn1)CCN(C(=O)c1ccc3c(c1)CCC3)C2,27.4
8,CC1CN(C(=O)CN(Cc2ccccc2Cl)C2CCCC2)CCO1 (stereo not given),-0.219
9,Cc1cc(C(=O)N2CCCC(C)C2)ccc1NCc1nc(C(C)C)no1 (stereo not given),18.2
10,CC(C)c1ncc2c(n1)CN(Cc1nc(-c3cccs3)no1)CC2,65.1
11,O=C(Nc1ccccn1)NC1CCN(c2ccccc2OC(F)F)C1 (stereo not given),67.8
12,CCCc1cc(C(=O)NC(C)c2ccccc2)n(C)n1 (stereo not given),8.7
13,Cc1cc(C)nc(C2CCN(C(=O)CCn3nnc4ccccc43)C2)n1 (stereo not given),22
14,CS(=O)(=O)c1ccccc1NC(=O)N[C@@H]1c2ccccc2C[C@@H]1O,35
15,CCCn1ncc(CN2CCCC(C(=O)c3ccc(Cl)cc3C)C2)c1C (stereo not given),73
16,CC(Cn1cccn1)NC(=O)Cc1csc(C(C)C)n1 (stereo not given),0.914
17,CNC(=O)CN1CCC(c2cc(OC)cc(OC)c2)C1 (stereo not given),45.1
18,CC(C)N1CCOCC2(CCN(c3cnccn3)CC2)C1,35.8
19,CN(C)CCN1CCCC12CCN(C(=O)c1ccoc1)CC2,-44.2
20,CC(C)c1noc(CN2CCN(C(=O)c3ccncc3F)CC2)n1,-29.1
21,COCC1CC2(CCN(Cc3cnn(C)c3)CC2)CN1c1ncccn1 (stereo not given),18.5
22,CC(=O)N[C@@H]1CN(C2CCN(c3cccc(Cl)c3)CC2)C[C@H]1C(C)C,30.8

row,Compound,INHIBITION [%]
1,Clc1cccc(-n2cnnn2)c1N1CCCC1,11
2,CN(Cc1cnn(C)c1)C1CCN(c2cccc(-c3cscn3)c2)CC1,45.6
3,O=C([C@H]1CN(Cc2ccoc2)C[C@H]2OCC[C@@H]12)N1CCCCO1,39.4
4,CNc1nc(CNC(=O)Nc2ccc(OC(C)C)cc2C)cs1,57.2
5,Cc1cnn(CC2CCCN2C(=O)c2cccc3[nH]ncc23)c1 (stereo not given),24.5
6,CCN(Cc1noc(C2CCC2)n1)C(=O)CCc1cc2n(n1)CCNC2,11.9
7,Cc1ccnn1CCC(=O)N1C[C@@H]2CC[C@H]1CN(CC(=O)N(C)C)C2,55.6
8,Cc1nonc1CNC(=O)C(C)Oc1cccc(F)c1 (stereo not given),-35.5
9,CCN1CCN(C2CCN(Cc3nc(C)c(C)o3)CC2)C1=O,44.1
10,NC(=O)C1CN(C(=O)Nc2ccccc2OCC(F)(F)F)CCO1 (stereo not given),31.2
11,Cc1oncc1C(=O)N1CC[C@H]2[C@H](C[C@@H](CN3CCCC3)N2C)C1,16.6
12,c1ccc(COCCN2CCc3[nH]cnc3C2c2ccco2)cc1 (stereo not given),63.3
13,Cn1ccc(NC(=O)CN2C[C@@H]3CC[C@H]2CN(S(C)(=O)=O)C3)n1,53.3
14,COc1ccnc(N2CCN(CC(=O)N3CCC(C)CC3)CC2)n1,-22.9
15,CC(C)c1cc(NC2CCN(C(=O)N3CCCC3)CC2)ncn1,74.7
16,CCn1cnnc1C1CCN(C(=O)c2ccc(Cl)cc2OC)CC1,25.1
17,Cc1cc(=O)[nH]c(-n2nc(C)c(CCC(=O)Nc3nc(C)cs3)c2C)n1,68.2
18,COc1ccc(CN2CCC(CO)(Cc3ccc(Cl)cc3)CC2)c(O)c1,31.6
19,Cc1ccc(CN2CC3(CCN(C(=O)c4cccnc4)C3)C2)o1,71.1
20,CCOc1cccc(CCNC(=O)Cc2ccccc2O)n1,20.1
21,Cc1ccc(N2C[C@H]3CCC[C@@H](CN(C)C)[C@H]3C2)nn1,-10.5
22,CNC(=O)c1ccc(C(=O)N2CCCC(n3nc(C)cc3C)C2)cn1 (stereo not given),-11.9

row,Compound,INHIBITION [%]
1,COc1cccc(OC)c1CNC(Cc1ccsc1)c1ccc(C)cn1 (stereo not given),84.2
2,CCn1cc(CN2CCCC(c3[nH]ncc3-c3ccc(F)cc3)C2)cn1 (stereo not given),9.52
3,Cc1cc(CN2CC[C@H]3C[C@H](C(=O)N(C)C)O[C@@H]3C2)no1,23.9
4,Cc1nccn1CC(=O)N1CC(Cc2nccc3ccn(C)c23)C1,34
5,CCc1cnc(CN(C)C(C)C(=O)N2CCc3ccccc3C2)s1 (stereo not given),62
6,CC(C)(C)CC(=O)NCC1CCCS1 (stereo not given),43.4
7,O=C1NCC2CN(Cc3ccccc3OCc3ccccn3)CCN12 (stereo not given),50.3
8,O=C(C1CCOCC1)N1CCc2ncc(CN3CCCC3)n2CC1,29.9
9,CC(C)=CCC1(C(=O)O)CCCN(c2cc(N)ncn2)C1 (stereo not given),46.4
10,O=C(COC1CCCC1)NS(=O)(=O)c1ccc2c(c1)OCCCO2,8.64
11,COCCN1C(=O)CCC12CCCN(C(=O)NC(C)C)CC2 (stereo not given),18.6
12,CCn1ccnc1CN1CCN(Cc2ccc(C#N)cc2)CC1,48.1
13,OC(c1ccccc1)c1cn(C2CCN(Cc3nccs3)CC2)nn1 (stereo not given),18.5
14,Cn1cc(C(=O)N(Cc2ccco2)Cc2cccs2)ccc1=O,34
15,CC(C)Nc1cccc(CNC(=O)N2CCCC2)c1,24.2
16,CC(C)CC(=O)NCCn1nc(C2CCNC2)c2cccnc21 (stereo not given),44.8
17,CCS(=O)(=O)N(C)C1CCN(C(=O)c2cccc(Cl)c2)CC1,61.8
18,NC(=O)c1cc2c(nc1Oc1ccc(CN3CCCC3)cc1F)CCC2,67
19,O=C(N[C@@H]1CN(Cc2cccc(F)c2)C[C@H]1O)c1cscn1,47.1
20,CS(=O)(=O)NC1CC2(CCN(CCF)CC2)Oc2ccccc21 (stereo not given),12.5
21,Cc1cc(C)c2cc(CNCc3cccnc3)c3nn(C)c(=O)n3c2c1,50.1
22,CCN(CC)c1ccc2ccc(C(=O)N(CCOC)CCOC)cn12,46.7

row,Compound,INHIBITION [%]
1,O=C(NC1CC1)[C@H]1CN(Cc2ccc3c(c2)OCO3)C[C@H]2OCC[C@@H]12,-23.3
2,Cc1ccc(F)c(NC(=O)NCCCn2nc3ccccn3c2=O)c1,-0.113
3,COC(=O)[C@H](CCSC)NC(=O)Cc1c(C)nn(-c2ccccc2)c1C,5.58
4,COc1ccc(CCN(C)CCS(=O)(=O)c2ccc(Cl)cc2)cc1OC,63.7
5,Cn1ncc2c1C(COCC1CC1)CN(Cc1ccncc1)C2 (stereo not given),22.2
6,O=C(c1ccc(N2CCCCCC2)nn1)N1CCc2ccccc21,-30
7,COc1ccccc1C(=O)NS(=O)(=O)c1cccc(C#N)c1,25.1
8,COCCN1C[C@@H]2COC[C@@H](CC(=O)NCc3cccnc3)[C@@H]2C1,47.4
9,CN(Cc1nc2ccsc2c(=O)[nH]1)C[C@@H]1CCCN2CCCC[C@H]12,68.4
10,Cc1ccc(NS(=O)(=O)c2cnn(-c3ccccc3)c2)c(C(=O)O)c1,22.5
11,CCc1ccc(C(=O)N2CCCC3(CCCC(=O)N3C)C2)cc1 (stereo not given),30.9
12,COC(=O)N1CCN(Cc2ccccc2C(C)(C)C#N)CC1,39.2
13,CC(C)CN1CCN(C(=O)NCc2cccnc2-n2cccn2)CC1,11
14,CC(=O)NCCNC(=O)c1cnc(C(C)(C)C)s1,30.6
15,O=C(c1cscn1)N1CCCC(n2cncn2)C1 (stereo not given),-17.4
16,COCCNC(=O)N1CCOCC1c1c(C)nn(C)c1C (stereo not given),51
17,OC(CN1CCC(CNCc2ccccn2)CC1)c1ccccc1 (stereo not given),-36.1
18,Cc1n[nH]c2c1C(c1ccc(F)cc1)SCC(=O)N2 (stereo not given),23.5
19,COc1ccc(CNc2nncs2)cc1F,8.05
20,CN(Cc1cnn(C)c1)CC(O)c1ccc2c(c1)OCO2 (stereo not given),46.6
21,Cc1ccc(C)c(C(=O)N2CCC3(CCC(=O)N(CC(N)=O)C3)CC2)c1,15.2
22,CS(=O)(=O)N[C@H]1CCO[C@]2(CCN(C(=O)c3ccccn3)C2)C1,4.27
